Screening results deposited in PubChem by National Center for Advancing Translational Sciences (NCATS).
Only a selection was taken, and hits are over-represented in it overall.
Cycloheximide cs = counter-screen for Shiga toxin inhibitors: cycloheximide protein synthesis inhibition; cell reporter, cycloheximide protein synthesis inhibition counterscreen; max response, %; actives 12% (n = 300,000); AID 2314; in the data active = max response mostly above about 13%, no sharp cut-off; inactive = mostly below about 14%; also: read at 38.3 µM for the half of the compounds with a filed dose
Shiga inhibitor = blocks Shiga toxin action in Vero cells | Vero cells, Shiga toxin protein synthesis inhibition reporter | inhibition, % at 38.7 µM | actives 9.2% (n = 290,000); in the data active = inhibition mostly above about 28%, no sharp cut-off; inactive = mostly below about 43%
RE007 growth inh = less growth of the S. pombe RE007 Vpr strain; Potency, µM (doses to about 92.2 µM), hits mostly inhibitors; actives 0.21% (n = 360,000); S. pombe RE007 Vpr strain, BacTiter-Glo ATP luminescence, 24 h; active = well fitted falling curve with a large enough effect; inconclusive = small, poorly fitted or top-dose-only effect; inactive = no such curve, though single readings can be large or run the other way; also: nearly all actives have a fitted effect of over 50% in size
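Fission yeast RE007 carrying one integrated HIV-1 vpr copy, seeded at OD 0.01 in PMG+AL medium with 23 nL pinned compound. Grown 24 h at 30 degrees; viability read by BacTiter-Glo luminescence after 5 min.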
FBPA Giardia inh = inhibitors of Giardia lamblia fructose-1,6-bisphosphate aldolase; purified Giardia FBPA; Potency, µM (series often up to 59.6 µM), hits mostly inhibitors; actives 0.71% (n = 290,000); AID 2451; also: nearly all actives have a fitted effect of over 55% in size
Target sequence (A8B2U2 whole entry, looked up): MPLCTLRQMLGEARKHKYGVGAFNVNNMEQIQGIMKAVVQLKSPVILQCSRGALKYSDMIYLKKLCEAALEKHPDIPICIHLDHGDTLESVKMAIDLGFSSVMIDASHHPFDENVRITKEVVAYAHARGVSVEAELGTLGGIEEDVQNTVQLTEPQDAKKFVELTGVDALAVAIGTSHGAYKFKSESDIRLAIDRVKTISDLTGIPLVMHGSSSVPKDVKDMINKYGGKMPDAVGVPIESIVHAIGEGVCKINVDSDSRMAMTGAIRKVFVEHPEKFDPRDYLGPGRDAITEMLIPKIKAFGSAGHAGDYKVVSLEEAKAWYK
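Giardia FBPA (40 nM reagent) was preincubated 10 min at RT with compound (up to 57.5 uM final), then substrate plus GAPDH/TPI/NAD/arsenate coupling system with diaphorase/resazurin was added; resorufin fluorescence (525/598 nm) was read after 20 min.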
Tb PYK inh = inhibitors of Trypanosoma brucei pyruvate kinase. Potency, µM (doses to about 76.8 µM), most hits filed as inhibitors. TbPYK enzyme, Kinase-Glo Plus ATP luminescence, 45 min. actives 0.12% (n = 410,000). AID 624173. Q57TT1; also: nearly all actives have a fitted effect of over 50% in size
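Enzyme and substrate buffer are dispensed first and compound is pin-transferred. ADP at 130 uM final then starts the reaction, which runs 45 min at room temperature. Detection reagent is added for 10 min before luminescence is imaged.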
LmPK inh = LmPK (Leishmania mexicana) enzyme inhibition; Q27686; purified LmPK, Kinase-Glo ATP luminescence, 1 h; Potency, µM (top dose mostly 57.5 µM), most hits filed as inhibitors; actives 0.37% (n = 290,000); AID 1721
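qHTS format; LmPK 0.1 nM; substrates PEP 0.5 mM and ADP 0.1 mM. One-hour room-temperature incubation, then coupled luciferase luminescence; 0.5 nM enzyme wells mark activation.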
A number is an active result; i = inactive; ? = inconclusive; nt = no result given; + = active, no number; [ ] = another dose, or the depositor's remark. Unless noted, calls follow the shape of the dose curve; as a rule, active = well fitted curve in the direction sought with a large enough effect; inconclusive = small, poorly fitted or top-dose-only effect, or another doubt; inactive = no such curve, though single readings can be large; an effect the other way counts as inactive or inconclusive.

SMILES | Cycloheximide cs | Shiga inhibitor | RE007 growth inh | FBPA Giardia inh | Tb PYK inh | LmPK inh
CCOC(=O)CSc1nnc(NC(=O)c2ccc3c(c2)OCO3)s1 | i | i | i | nt | i | i
NS(=O)(=O)c1ccc(CCNC(=O)c2ccc3ccccc3n2)cc1 | 34 | 45 | i | i | i | i
CN(C)c1ccc(N=Nc2ccc3ncccc3c2)cc1 | nt | nt | i | nt | i | nt
Cc1ccc(-c2nc(NC(=O)CSc3ncn[nH]3)ns2)cc1 | 16 | 59 | i | i | i | i
CN1CCN(C(=O)c2nc3ccc(Cl)cc3[nH]2)CC1 | nt | nt | nt | i | nt | nt
CC(Oc1cccc(Cl)c1)C(=O)Nc1nc(-c2ccccn2)cs1 (configuration not stated) | nt | nt | 44.7µM | nt | i | nt
COc1ccc(CNc2nc(SCc3ccc(Cl)cc3)nc3ccccc23)cc1 | nt | nt | nt | nt | i | nt
CCN(CC)C(=O)CCSc1nnc(-c2ccco2)o1 | 30 | i | i | i | i | i
Oc1c(CN2CCCCC2)cc(COCc2ccccc2)c2cccnc12 | 17 | i | ? | i | i | i
CN(CC(=O)Nc1ccc(Cl)c(Cl)c1)C(=O)c1cccc2cccnc12 | nt | nt | i | nt | i | nt
Cc1ccc(NC(=O)CN2C(=O)c3ccccc3Sc3ccc(C(=O)N4CCOCC4)cc32)cc1F | nt | nt | nt | nt | i | nt
Cc1cc(OCC(=O)NC2CCCCC2)ccc1Cl | 30 | 67 | i | i | i | i
S=C(N/N=C/c1ccc(Cl)c(Cl)c1)Nc1ccccc1Cl | 22.7 | i | i | i | i | i
COc1cc(C)c(CNc2ccc(OC)c(OC)c2)cc1C | 14 | 76 | nt | ? | nt | i
Nc1ncnc2c1ncn2[C@@H]1O[C@H](C(=O)NCc2ccc(OC(F)(F)F)cc2)[C@@H](O)[C@H]1O | nt | nt | i | nt | i | nt
CC1CCN(c2nn3c(=O)c(C(=O)NC(C)C)cnc3s2)CC1 | nt | nt | nt | nt | i | nt
Cc1csc(Nc2ccc(C(=O)O)cc2)n1 | i | 11 | i | i | i | i
O=[N+]([O-])c1ccc(/C=N/NC(=S)Nc2ccc(Cl)cc2Cl)s1 | i | i | i | i | i | i
O=C(OCc1nnc(-c2cccs2)o1)C1=NN(c2ccccc2)C(=O)CC1 | nt | nt | i | nt | i | nt
CC(C)CCNC(=O)c1ccc(Cl)c(NC(=O)Cc2ccccc2)c1 | i | 45 | nt | i | nt | i
Cc1cc(C)cc(-n2cnc3cc(C(=O)NC4CCCCCC4)ccc32)c1 | nt | nt | nt | nt | i | nt
C=CCn1c(SCC(=O)N(C)C)nc2sc3c(c2c1=O)CCC3 | i | i | i | i | i | i
Oc1ccc2cccnc2c1 | i | i | i | i | i | i
CCCCNC(=O)/C=C1\Sc2ccccc2NC1=O | i | i | i | i | i | i
CC1(C)Cc2c(cnn2-c2ccccc2)C(NC(=O)CCCn2cncn2)C1 (configuration not stated) | 24.4 | i | i | nt | i | i
SMILES | Cycloheximide cs | Shiga inhibitor | RE007 growth inh | FBPA Giardia inh | Tb PYK inh | LmPK inh
Cc1ccc(NC(=S)NNC(=O)c2nn(C)c(C)c2Cl)cc1 | 36.2 | 93.4 | i | i | i | i
O=C(/C=C/c1cccs1)NC1CC1 | 18.5 | i | i | i | i | i
COC(=O)C(O)(c1ccc(N=Cc2ccccc2O)c(C)c1)C(F)(F)F (configuration not stated) | i | i | i | i | i | i
COc1cccc(C(=O)Nc2nnc(-c3ccc(F)cc3)o2)c1 | i | i | i | ? | i | i
CC(/C=N/NC(=O)Cc1cccs1)=C\c1ccco1 | 41.1 | i | i[3.69 µM] | i | nt | i
c1ccc(CSc2nc3ccccc3[nH]2)cc1 | 44.1 | 56.5 | i | i | i | ?
CCc1ccc(C(=O)/C=C2\Sc3ccccc3NC2=O)cc1 | 50 | 88 | i | i | i | i
Cc1ccc2oc(-c3cccc(NC(=O)Cn4cnc5c(=O)n(C)c(=O)n(C)c54)c3)nc2c1 | 34 | 137 | nt | i | nt | i
COc1cccc(N2C(=O)CSC23C(=O)N(Cc2ccccc2)c2ccccc23)c1 (configuration not stated) | nt | nt | nt | nt | i | nt
O=C(c1cc(-c2ccc3c(c2)OCO3)on1)N1CCN(c2ccc(F)cc2)CC1 | i | i | i | i | i | i
COC(=O)CCNC(=O)c1ccc2nc(Cc3ccc(OC)c(OC)c3)oc2c1 | 24 | 29 | i | i | i | i
COC(=O)c1ccc(CSCc2ccc(C#N)cc2)cc1 | 43 | 75 | nt | i | nt | i
COc1ccc2c(c1)c1c(c(=O)n(-c3ccccc3)c(=O)n1CC(=O)NCCC1=CCCCC1)n2C | nt | nt | nt | nt | i | nt
O=C(CS(=O)(=O)c1ccccc1)c1cc2ccccc2oc1=O | 32 | 63 | i | i | i | i
CC1(C)Cc2nc3oc4c(N5CCOCC5)ncnc4c3cc2CO1 | i | i | i | i | i | i
CCn1c(C)cc(/C=C2\C(=O)NC(=O)N(c3ccccc3C)C2=O)c1C | i | i | i | i | i | i
O=C(Cn1ncc2c3ccccc3n(Cc3cccc(Cl)c3)c2c1=O)N1CCCCC1 | nt | nt | nt | nt | i | nt
O=[N+]([O-])c1cccc(/C=N/N2CCN(Cc3ccccc3)CC2)c1 | 27 | 83 | i | i | i | i
COc1cc(/C=N/Nc2ccc(Cl)c(C(=O)O)c2)ccc1OC(=O)c1ccco1 | 37 | 68 | i | i | i | i
O=C(Nc1ccc2c(c1)OCCO2)C1CCCN(S(=O)(=O)c2cccc3nsnc23)C1 (configuration not stated) | 24 | i | i | i | i | i
Cc1ccc(NC(=O)C2CCN(S(=O)(=O)c3cc([N+](=O)[O-])ccc3Cl)CC2)nc1 | nt | nt | i | nt | i | nt
CN(C)Cc1csc(NC(=O)Nc2ccccc2C(C)(C)C)n1 | nt | nt | i | nt | i | nt
CCCCCc1nnc(NC(=O)c2cccc(S(=O)(=O)N3CCOCC3)c2)s1 | nt | nt | i | nt | i | nt
CCc1ccc(/C(C)=N\Nc2ccc([N+](=O)[O-])cc2)cc1 | 19 | i | i | i | i | i
Nc1ccc(C(=O)N/N=C/c2sc(N3CCOCC3)nc2-c2ccccc2)cc1 | i | i | i | i | i | i
COc1ccc(C2=CC(c3ccc(F)cc3)n3ncc(C(=O)Nc4ccc(C)cc4)c3N2)cc1 (configuration not stated) | nt | nt | nt | nt | i | nt
Clc1cccc(Oc2ncc(CN3CCOCC3)s2)c1 | 20.1 | i | i | i | i | i
O=C(NC(=S)Nc1ccc(Oc2ccc(Cl)cc2)cc1)c1ccccc1 | 19 | i | i | i | i | i
Cc1ccc(C)c(NC(=S)N(C)CCO)c1 | i | i | i | i | i | i
Cc1cc(C2=NNC(=NCCc3ccccc3)SC2)c(C)n1CC1CCCO1 (configuration not stated) | 46 | 194 | i | i | i | i
